# Rows were chosen to be rich in hits. Some 11% of all compounds tested hit in one or more screens of this group.
# Pf growth 48h: Primary qHTS for delayed death inhibitors of the malarial parasite plastid, 48 hour incubation; hit rate 5.9% among 310,000; Potency, µM (series often up to 28.7 µM), inactives show top-dose activity change, negative = inhibition, usual class: inhibitors; P. falciparum luciferase growth in erythrocytes, 48 h
#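 Parasite viability was followed by luminescence of a genomically integrated firefly luciferase. Cultures held 0.1% parasitemia at 2% hematocrit (final), incubated under 5% CO2 at 37 C.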
# AmpC detergent: qHTS Inhibitors of AmpC Beta-Lactamase (assay with detergent) | P00811 | AmpC hydrolysis of nitrocefin, absorbance 480 nm, 0.01% Triton | Potency, µM (doses to about 114 µM), without a hit: at the top dose activity change, negative = inhibition, most hits filed as inhibitors | hit rate 0.041% among 370,000 | AID 485294, 2010;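 note: 0% = no-compound wells and -100% = no-enzyme wells; nearly all actives have a fitted effect of over 25% in size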
# Target sequence (P00811 whole entry, looked up): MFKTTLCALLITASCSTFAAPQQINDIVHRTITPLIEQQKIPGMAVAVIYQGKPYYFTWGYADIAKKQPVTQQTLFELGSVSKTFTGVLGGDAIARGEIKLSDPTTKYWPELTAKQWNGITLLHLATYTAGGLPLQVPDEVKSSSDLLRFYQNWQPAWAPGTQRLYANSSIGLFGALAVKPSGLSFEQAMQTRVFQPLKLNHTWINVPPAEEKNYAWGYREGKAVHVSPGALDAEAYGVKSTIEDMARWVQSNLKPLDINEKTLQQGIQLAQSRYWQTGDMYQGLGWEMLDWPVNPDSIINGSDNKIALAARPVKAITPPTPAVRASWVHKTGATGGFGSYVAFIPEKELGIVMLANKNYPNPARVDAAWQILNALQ
#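 20 mM phosphate pH 7.0 + 0.01% (detergent screen) or 0.0001% Triton X-100; 5.3 nM AmpC reagent; cpd preinc 15 min RT; nitrocefin (800 uM stock) to start; A480 q20 s × 4 min; Activity was normalised to no-enzyme and no-compound control wells.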
# Pf growth 96h: Primary qHTS for delayed death inhibitors of the malarial parasite plastid, 96 hour incubation | hit rate 6.9% among 320,000 | P. falciparum luciferase reporter growth, 96 h | Potency, µM (series often up to 28.7 µM), for inactives: at the top dose activity change, negative = inhibition, most hits filed as inhibitors | AID 504834, 2011
#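 Parasite growth measured via integrated firefly luciferase reporter in P. falciparum. Infected erythrocytes at 2% hematocrit, 0.05% parasitemia final were treated 96 hours at 37 C under 5% CO2, and luminescence was read.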
# AMA1 RON2 block: qHTS for Inhibitors of AMA1-RON; Towards Development of Antimalarial Drug Lead: Primary Screen; AID 720542, 2013; hit rate 0.2% among 360,000; AlphaScreen AMA1-biotinylated RON2 peptide binding; Potency, µM (top dose mostly 58.2 µM), inactives show top-dose activity change, negative = inhibition, most hits filed as inhibitors;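 note: 0% = vehicle wells and -100% = peptide control; nearly all actives have a fitted effect of over 45% in size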
#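 AMA1 (3D7) with his tag at 25 nM final met compounds first, then biotinylated RON2 peptide at 25 nM; detection used donor plus acceptor beads, 10 µg/mL apiece, read by AlphaScreen after 30 min at room temperature.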
# AmpC inh no detg: qHTS Inhibitors of AmpC Beta-Lactamase (assay without detergent) | AID 485341, 2010 | AmpC nitrocefin hydrolysis, absorbance 480 nm, 0.0001% Triton | Potency, µM (titrated, usually from 57.1 µM), for inactives: at the highest dose activity change, negative = inhibition, usual class: inhibitors | hit rate 0.52% among 330,000;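 note: plate controls were no compound for no effect and no enzyme for full effect; nearly all actives have a fitted effect of over 20% in size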
#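 20 mM phosphate pH 7.0 + 0.01% (detergent screen) or 0.0001% Triton X-100; 5.3 nM AmpC reagent; cpd preinc 15 min RT; nitrocefin (800 uM stock) to start; A480 q20 s × 4 min; Activity was normalised to no-enzyme and no-compound control wells.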
# HCV inhibitor: qHTS Assay for Inhibitors of Hepatitis C Virus (HCV); Huh7.5.1 HCVcc-Cre infection, luciferase reporter, 44 h; Potency, µM (series often up to 41.8 µM), inactives show at the top dose activity change, negative = inhibition, most hits filed as inhibitors; hit rate 3.4% among 340,000
#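 A cell-based infection assay in which seeded cells (1,000 per well) receive test compound after 4 h, are inoculated with HCVcc-Cre at approximately 0.5 moi, and are incubated 44 h before luminescence detection.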
# Starred values were filed as active, the others as inactive; ? = inconclusive; . = no result shown; [ ] = dose if it differs, or a comment. Calls come from the whole dose curve; as a rule, active = well fitted curve in the direction sought with a large enough effect; inconclusive = small, poorly fitted or top-dose-only effect, or another doubt; inactive = no such curve, though single readings can be large; an effect the other way counts as inactive or inconclusive. Unless noted, % is set by controls: 0 for no effect and ±100 for the full control effect; potency is the fitted concentration of half-maximal effect.
SMILES,Pf growth 48h,AmpC detergent,Pf growth 96h,AMA1 RON2 block,AmpC inh no detg,HCV inhibitor
COc1ccc(CNC(=O)CN(c2cc(C(F)(F)F)ccc2Cl)S(C)(=O)=O)cc1,.,4.7%,.,.,.,.
CCc1ccccc1OCC(=O)Nc1nc(-c2cccnc2)cs1,4.15µM*,1.7%,4.15µM*,54.8%,-25.7%,?
COc1ccc(-n2c(-c3ccc(Cl)cc3)c[n+]3c2CCc2ccccc2-3)cc1,1.85µM*,7.4%,?,-12.5%,0.7%,-4.2%
Cc1ccc(C)c(N2CCN(C(=O)C3CCN(c4nc5ccc(C)cc5[nH]4)CC3)CC2)c1,.,9.2%,.,.,.,.
O=[N+]([O-])C(=C1SCCS1)C(=C(Cl)Cl)N1CCCCC1,-13.0%,?,26.9%,?,-26.7%,-1.1%
CCOc1ccc(/C=N/NC(=O)c2[nH]c3ccc(C)cc3c2C)cc1,16.5%,2.1%,4.9%,-4.9%,-30.2%,?
COc1ccc(NC(=O)CSc2nc(-c3cccs3)cc(C(F)(F)F)n2)c(OC)c1,.,-2.6%,.,.,.,.
Cc1nc2ccc(S(=O)(=O)N(CC(=O)Nc3cccc(F)c3)Cc3ccccc3)cc2s1,.,-2.3%,.,.,.,.
Cc1ccn2c(C(=O)CSc3ccccc3Cl)c(C)nc2c1,3.7µM*,1.9%,?,-1.2%,0.316µM*,-22.5%
CC(=O)c1c(C)[nH]c(C(=O)Nc2cccc(S(=O)(=O)N3CCCCC3)c2)c1C,9.28µM*,-2.7%,9.28µM*,-11.3%,-26.6%,12.6µM*
COc1cc(OC)c2c(C)c(Cl)c(=O)oc2c1,31.7%,-6.7%,10.4µM*,14.4%,-29.4%,-18.6%
O=C(c1ccco1)N1CCN(Cc2cc(=O)c(OCc3ccc([N+](=O)[O-])cc3)co2)CC1,?,?,?,10.7%,-0.3%,-7.8%
CC(C)c1ccc(NC(=O)CSc2nc(=O)n(CCCN3CCOCC3)c3c2CCCC3)cc1,?,-2.9%,?,-8.3%,320.3%,?
COc1cc(/C=N/NC(=O)CCN2CCN(C(c3ccccc3)c3ccccc3)CC2)ccc1O,?,-2.2%,11.7µM*,3.4%,-4.3%,4.47µM*
Cc1oc2cc(O)cc(C)c2c(=O)c1-c1cnn(-c2ccccc2)c1,13.1µM*,1.9%,-1.4%,-15.8%,-39.7%,8.91µM*
COc1ccc(CCNC(=O)Cn2c(=O)c3cccn3c3ccc(F)cc32)c(OC)c1,.,23.7%,.,.,.,.
COc1ccc(CN2CCN(CC(=O)Nc3ccccc3C(=O)NC3CC3)CC2)cc1F,10.4µM*,-11.8%,?,-6.5%,-11.2%,-0.9%
Cc1cc(NC(=O)c2cc(-c3ccc(C)s3)nc3ccccc23)no1,.,-5.6%,11.7µM*,10.8%,-33.2%,-23.4%
CN(C)S(=O)(=O)c1cccc(NC(=O)c2ccc(S(=O)(=O)N3CCCCC3)cc2)c1,?,?,?,-8.5%,-34.4%,?
O=C(O)c1c(-c2ccccc2)oc2ccc(OCc3ccc(Cl)c(Cl)c3)cc12,.,3.7%,.,.,.,.
COc1ccccc1-n1c(SCC(=O)N2CCc3ccccc32)nc2c(c1=O)SCC2,11.7µM*,-12.7%,?,-15.4%,20.9%,?
CC(=O)N(/N=C/c1cccc(C)c1)c1nc(-c2ccc(Br)cc2)cs1,?,?,11.7µM*,-2.2%,7.5%,8.6%
O=C(Nc1nnc(Cc2ccccc2)s1)C1CCC1,?,4.9%,1.65µM*,5.4%,-23.3%,1.1%
O=C(NCCc1ccccc1)c1cccc2c1C(=O)N(C1CCCCC1)C2,?,1.5%,?,-6.1%,-5.5%,-11.6%
Cc1ccc(-c2nc(-c3cccnc3)sc2CC(=O)Nc2ccc3nc(C)sc3c2)cc1,?,-4.0%,13.1µM*,-9.9%[11.6 µM],-15.9%,13.9%
SMILES,Pf growth 48h,AmpC detergent,Pf growth 96h,AMA1 RON2 block,AmpC inh no detg,HCV inhibitor
O=c1[nH]c2sc3c(c2c(=O)n1Cc1ccccc1)CCC3,2.9%,-12.7%,1.3%,-1.6%,-43.0%,8.5%
CC1CCN(S(=O)(=O)c2ccc3ncn(CC(=O)N(C)Cc4ccccc4)c(=O)c3c2)CC1,?,0.3%,14.7µM*,-4.1%,35.3%,-6.5%
O=C(Nc1ccc(Br)cc1)c1cccc2c1C(=O)N(C1CCCCC1)C2,?,1.6%,18.8%,5.8%,-24.7%,5.1%
Cc1cc(C)c2c(n1)nn1c(C)c(CCC(=O)NCc3ccccc3Cl)c(C)nc21,.,0.7%,.,.,.,.
CC(C)c1cc(-c2nc(-c3ccccc3)no2)n[nH]1,.,1.7%,.,.,.,.
Cc1c(C(=O)NCCCN2CCCCC2)oc2ccc3c(c12)C(O)CC1(CCCCC1)O3 (stereo not drawn),8.28µM*,1.4%,22.0%,13.9%,0.4%,?
COc1cc(OC)c(NS(=O)(=O)c2ccc3c(c2)NC(=O)CO3)cc1Cl,3.6%,0.2%,10.4µM*,-10.6%,-21.4%,-27.0%
COC(=O)CCC(NC(=O)c1cc(C)oc1C)C(=O)OC (stereo not drawn),12.1%,2.8%,10.4µM*,0.0%,-11.4%,13.0%
O=C(CNC(=O)c1ccccc1)OCC(=O)N1N=C(c2ccc(Cl)cc2)CC1c1ccco1 (stereo not drawn),?,6.2%,3.1%,-9.9%,-2.9%,23.2%
COc1ccccc1-c1c(C(F)(F)F)oc2cc(OCC(=O)Nc3ccccc3C(F)(F)F)ccc2c1=O,?,1.8%,5.22µM*,12.2%,-1.7%,-0.1%
CCc1cc2c(cc3c(=O)n(CC(=O)NC4CCCCC4)ncn32)s1,.,22.6%,.,.,.,.
CCCN1CCN(CCCNC(=O)c2ccc3nc(N4CCC(C)CC4)sc3c2)CC1,3.9%,-10.0%,?,-9.1%,85.1%,11.2µM*
NC(=O)C1CC2(NC(=O)NC2=O)c2cc(F)ccc2O1 (stereo not drawn),-1.9%,.,-15.4%,.,.,.
CNC(=O)COc1ccccc1C(=O)Nc1ccc2c(c1)oc1ccccc12,.,-10.4%,4.65µM*,-3.9%,-26.2%,?
Oc1c(C(c2ccco2)N2CCN(C(c3ccccc3)c3ccccc3)CC2)sc2ncnn12 (stereo not drawn),.,-17.9%,4.15µM*,61.1%,24.5%,14.1µM*
Cc1cc(C)nc(NC(=NCCc2c[nH]c3ccccc23)NC(=O)Nc2ccc(Cl)cc2)n1,2.94µM*,?,0.586µM*,-7.7%,-18.6%,11.2µM*
COc1ccccc1NS(=O)(=O)c1cc(NC(=O)c2ccc(NC(C)=O)cc2)ccc1N1CCOCC1,.,.,.,-2.2%[11.6 µM],.,?
Cc1ccc(C(=O)NC(=S)Nc2ccc(N3CCN(C(=O)c4ccco4)CC3)cc2)cc1,?,-7.0%,5.22µM*,0.6%,-1.9%,11.2µM*

# Screening results from PubChem BioAssay.
